# Data as given in PubChem BioAssay (EPA / NIEHS).
# Records with an inconclusive call do not appear. Activity calls are given as the source filed them. How the source made its calls, unless noted: active means hit-call score of the fitted dose curve at least 0.9, where 1 is the maximum; inconclusive means response in the unintended direction; inactive means score below 0.9.
# Tests used:
# PGR (gene 5241) [1] = target: PGR (gene 5241) (UniProt P06401); assay: TOX21_PR_BLA_Followup_Antagonist_ratio: Tox21 HEK293 Progesterone Receptor (PR) Antagonism Beta-lactamase Follow-Up Assay, Ratio (AID 2283934);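 further: PR-UAS-bla HEK293T cells stimulated with 1 nM R5020 agonist for 16 hr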
# Summary of the method: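 Measured in PR-UAS-bla HEK293T cells co-treated with compound and 1 nM promegestone for 16 hr; beta-lactamase ratio read after 2 h FRET substrate loading, with parallel CellTiter-Glo cytotoxicity.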
# [2] = TOX21_PR_BLA_Followup_Agonist_viability: Viability Assessment in the Tox21 HEK293 Progesterone Receptor (PR) Agonism Beta-lactamase Follow-Up Assay (AID 2283935);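 further: signal loss means lower viability so actives are cytotoxic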
# Summary of the method: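 Viability is read as CellTiter-Glo luminescence, where loss of signal indicates cytotoxicity. The cells are PR-UAS-bla HEK293T given compounds for 16 hr at 37C and 5% CO2, in the same wells used for the bla readout.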
# PGR (gene 5241) [3] = target: PGR (gene 5241) (UniProt P06401); assay: TOX21_PR_LUC_Followup_Antagonist: Tox21 HEK293 Progesterone Receptor (PR) Antagonism Luciferase Follow-Up Assay (AID 2283938);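 further: curve fitted upward as signal gain over DMSO baseline despite antagonist label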
# Summary of the method: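 A follow-up to the PR bla screen using HEK293-PR-A-luc cells, multiplexed with cell viability to flag cytotoxicity. Reporter luminescence after 16 h compound exposure was analysed relative to DMSO.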
# [4] = TOX21_PR_LUC_Followup_Antagonist_viability: Viability Assessment in the Tox21 HEK293 Progesterone Receptor (PR) Antagonism Luciferase Follow-Up Assay (AID 2283940)
# Summary of the method: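 Loss of CellTiter-Glo ATP signal indicates cytotoxicity in HEK293-PR-A-luc cells grown in 10% charcoal-stripped FBS medium, seeded 3,000 per well and incubated 16 h with compound at 37C.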
# [5] = TOX21_PR_LUC_Followup_Agonist_viability: Viability Assessment in the Tox21 HEK293 Progesterone Receptor (PR) Agonism Luciferase Follow-Up Assay (AID 2283941);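 further: loss of signal means cytotoxicity so actives lower viability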
# Summary of the method: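 Seeding: HEK293-PR-A-luc, 3,000 cells/well, 5 h at 37C. Treatment: compound in DMSO, 16 h, 37C. Read: CellTiter-Glo ATP luminescence, signal loss taken as lower viability.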
# [6] = target: Thyroid hormone receptor alpha (Rattus norvegicus) + Thyroid hormone receptor beta (Rattus norvegicus) (UniProt P18113+P63059); assay: TOX21_TR_LUC_GH3_Antagonist_Followup: Tox21 GH3 Thyroid Hormone Receptor Antagonism Luciferase Follow-Up Assay (AID 2283942)
# Summary of the method: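 Luminescence read-out (ONE-Glo, 30 min at room temperature) in GH3 reporter cells challenged with 1.0 nM T3 final. Compounds ran at 92 uM to 5nM over 15 concentrations for 24 h; DMSO served as negative control and baseline.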
# THRA (gene 7067) = THRA (gene 7067) (UniProt P10827); assay: TOX21_TRA_COA_Antagonist_Followup_ratio: Tox21 Thyroid Hormone Receptor alpha Antagonism through Coactivator Recruitment Follow-Up Assay, Ratio (AID 2283953)
# Summary of the method: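 We measured antagonism of T3-type coactivator recruitment using a TR-FRET ratio (emission 520 and 495 nm) between a Tb-labelled anti-GST antibody on TRα LBD (2.5 nM) and SRC-2 peptide (200 nM). Activity was scaled between DMSO and T3 wells.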
# THRB (gene 7068) [7] = target: THRB (gene 7068) (UniProt P10828); assay: TOX21_TRB_BLA_Antagonist_Followup_ratio: Tox21 Thyroid Hormone Receptor beta Antagonism Beta-lactamase (BLA) Follow-Up Assay, Ratio (AID 2283958)
# Summary of the method: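 Using charcoal-stripped 2% FBS medium, human TRβ-LBD/GAL4 reporter HEK293T cells received test compounds for 18 h. The endpoint is the cleaved-to-uncleaved substrate ratio (460/530 nm).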
# [8] = TOX21_TR_RXR_BLA_Agonist_Followup_viability: Viability Assessment in the Tox21 Thyroid Hormone Receptor beta Retinoid X Receptor alpha (RXRa) Agonism Beta-lactamase (BLA) Follow-Up Assay (AID 2283970)
# Summary of the method: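 Luminescent ATP read (CellTiter-Glo) after 16h exposure of RXRa-UAS-bla HEK293T cells at 37C/5% CO2. Activity normalized to DMSO; signal loss scored as reduced viability.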
# [9] = TOX21_PR_BLA_Followup_Antagonist_viability: Viability Assessment in the Tox21 HEK293 Progesterone Receptor (PR) Antagonism Beta-lactamase Follow-Up Assay (AID 2283936);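 further: cells exposed to compound with R5020 agonist for 16 h; hits lower the luminescence signal meaning cytotoxicity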
# Summary of the method: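 PR-UAS-bla HEK293T cells in medium with 2% charcoal-stripped FBS were treated with compounds plus R5020 for 16 hr at 37C. After the beta-lactamase read, CellTiter-Glo was added to the same wells and luminescence read after 30 min at room temperature.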
# [10] = TOX21_TRB_BLA_Antagonist_Followup_viability: Viability Assessment in the Tox21 Thyroid Hormone Receptor beta Antagonism Beta-lactamase (BLA) Follow-Up Assay (AID 2283961)
# Summary of the method: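 Cytotoxicity is measured in parallel with the antagonist-mode TRβ beta-lactamase screen, using ATP-coupled luciferase luminescence. Engineered HEK293T cells are treated for 18 h with 11-point compound series in triplicate.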
# [11] = CEETOX_H295R_ANDR_noMTC: CeeTox H295R High-throughput Steroidogenesis Assay for Androstenedione (ANDR), maximum tolerated concentration (MTC) filtered results only (AID 2283915; active means hit-call score of the fitted dose curve at least 0.9, where 1 is the maximum; inactive means score below 0.9); conditions: actives raise or lower the signal
# Summary of the method: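 Androstenedione secreted into medium was measured by LC-MS/MS after MTBE extraction. Human adrenal H295R cells received 10 uM forskolin for 48 h before 48 h chemical exposure (0.1% DMSO). Gain or loss fitted against DMSO, including concentrations above the MTT-derived MTC.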
# [12] = CEETOX_H295R_CORTISOL_noMTC: CeeTox H295R High-throughput Steroidogenesis Assay for Cortisol, maximum tolerated concentration (MTC) filtered results only (AID 2283916; active means hit-call score of the fitted dose curve at least 0.9, where 1 is the maximum; inactive means score below 0.9); conditions: actives raise or lower the signal
# Summary of the method: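 H295R human adrenal cells prestimulated 48 h with 10 uM forskolin, then exposed 48 h to chemical in 0.1% DMSO; cortisol in medium quantified by HPLC-MS/MS; bidirectional fit vs DMSO baseline, concentrations not MTT-filtered for MTC.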
# [13] = CEETOX_H295R_CORTIC_noMTC: CeeTox H295R High-throughput Steroidogenesis Assay for Corticosterone (CORTIC), maximum tolerated concentration (MTC) filtered results only (AID 2283917; active means hit-call score of the fitted dose curve at least 0.9, where 1 is the maximum; inactive means score below 0.9); conditions: actives raise or lower the signal
# Summary of the method: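 Corticosterone secreted into the medium was measured by reverse-phase C18 HPLC with tandem MS after MTBE extraction. Cells (H295R) had 48 h forskolin (10 uM) stimulation before 48 h chemical exposure; gain or loss of signal was fitted relative to DMSO.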
# [14] = CEETOX_H295R_DOC_noMTC: CeeTox H295R High-throughput Steroidogenesis Assay for DOC, maximum tolerated concentration (MTC) filtered results only (AID 2283918; active means hit-call score of the fitted dose curve at least 0.9, where 1 is the maximum; inactive means score below 0.9); conditions: actives raise or lower the signal
# Summary of the method: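 H295R cells prestimulated 48 h with 10 uM forskolin, then exposed 48 h to chemical in 0.1% DMSO. 11-Deoxycorticosterone in medium measured by MTBE extraction and HPLC-MS/MS; bidirectional fit vs DMSO, no MTC filter.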
# [15] = CEETOX_H295R_ESTRADIOL_noMTC: CeeTox H295R High-throughput Steroidogenesis Assay for Estradiol, maximum tolerated concentration (MTC) filtered results only (AID 2283919; active means hit-call score of the fitted dose curve at least 0.9, where 1 is the maximum; inactive means score below 0.9); conditions: actives raise or lower the signal
# Summary of the method: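 Readout: dansyl-derivatized estradiol quantified by LC-MS/MS in medium from H295R cells dosed 48 h (0.1% DMSO) following 48 h forskolin (10 uM) prestimulation. Gain or loss of signal fitted against DMSO; no MTC filtering applied.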
# [16] = CEETOX_H295R_PROG_noMTC: CeeTox H295R High-throughput Steroidogenesis Assay for Progesterone (PROG), maximum tolerated concentration (MTC) filtered results only (AID 2283920; active means hit-call score of the fitted dose curve at least 0.9, where 1 is the maximum; inactive means score below 0.9); conditions: actives raise or lower the signal
# Summary of the method: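 Readout: medium progesterone by MTBE extraction, reverse-phase C18 HPLC, ESI-positive MS/MS. Human H295R cells, 10 uM forskolin pretreatment 48 h, chemical 48 h in 0.1% DMSO. Gain or loss fitted against DMSO baseline.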
# [17] = CEETOX_H295R_ESTRONE_noMTC: CeeTox H295R High-throughput Steroidogenesis Assay for Estrone, maximum tolerated concentration (MTC) filtered results only (AID 2283921; active means hit-call score of the fitted dose curve at least 0.9, where 1 is the maximum; inactive means score below 0.9); conditions: actives raise or lower the signal
# Summary of the method: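 Estrone in spent medium, quantified by tandem MS following dansyl chloride derivatization, after 48 h chemical exposure (0.1% DMSO) of forskolin-prestimulated (10 uM, 48 h) H295R cells; concentrations not MTC-filtered, bidirectional fit against DMSO.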
# [18] = CEETOX_H295R_TESTO_noMTC: CeeTox H295R High-throughput Steroidogenesis Assay for Testosterone (TESTO), maximum tolerated concentration (MTC) filtered results only (AID 2283924; active means hit-call score of the fitted dose curve at least 0.9, where 1 is the maximum; inactive means score below 0.9); conditions: actives raise or lower the signal
# Summary of the method: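 Medium testosterone, measured by HPLC-MS/MS after liquid-liquid extraction, was fitted in both directions relative to DMSO without MTC filtering. Adrenal H295R cells received 48 h chemical exposure (0.1% DMSO final) after 48 h forskolin (10 uM) prestimulation; viability by MTT.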
# THRB (gene 7068) [19] = target: THRB (gene 7068) (UniProt P10828); assay: TOX21_TRB_COA_Antagonist_Followup_ratio: Tox21 Thyroid Hormone Receptor beta Antagonism through Coactivator Recruitment Follow-Up Assay, Ratio (AID 2283967)
# Summary of the method: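 GST-TRb LBD 5.0 nM + 0.10% BSA, compound added; fluorescein-SRC-2 peptide 200 nM, Tb-anti-GST Ab 2 nM. TR-FRET, ex 340 / em 520:495 ratio. Norm: DMSO 0%, T3 100%.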
# Sequence of THRA (gene 7067) (P10827 whole entry, looked up, the tested form may be a part): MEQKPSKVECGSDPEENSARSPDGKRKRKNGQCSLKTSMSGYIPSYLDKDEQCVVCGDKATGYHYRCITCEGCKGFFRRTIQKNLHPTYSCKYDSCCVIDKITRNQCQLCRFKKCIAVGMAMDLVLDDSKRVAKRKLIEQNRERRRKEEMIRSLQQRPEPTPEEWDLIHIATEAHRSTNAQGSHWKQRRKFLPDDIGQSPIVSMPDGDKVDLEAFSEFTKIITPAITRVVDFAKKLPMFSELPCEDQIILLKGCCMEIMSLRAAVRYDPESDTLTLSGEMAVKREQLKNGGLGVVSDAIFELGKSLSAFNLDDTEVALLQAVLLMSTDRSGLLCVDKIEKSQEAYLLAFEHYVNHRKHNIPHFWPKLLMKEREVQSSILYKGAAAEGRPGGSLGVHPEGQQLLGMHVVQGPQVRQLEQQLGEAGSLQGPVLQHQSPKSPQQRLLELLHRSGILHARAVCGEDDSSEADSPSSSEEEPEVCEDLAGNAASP
# Sequence of PGR (gene 5241) (P06401 whole entry, looked up): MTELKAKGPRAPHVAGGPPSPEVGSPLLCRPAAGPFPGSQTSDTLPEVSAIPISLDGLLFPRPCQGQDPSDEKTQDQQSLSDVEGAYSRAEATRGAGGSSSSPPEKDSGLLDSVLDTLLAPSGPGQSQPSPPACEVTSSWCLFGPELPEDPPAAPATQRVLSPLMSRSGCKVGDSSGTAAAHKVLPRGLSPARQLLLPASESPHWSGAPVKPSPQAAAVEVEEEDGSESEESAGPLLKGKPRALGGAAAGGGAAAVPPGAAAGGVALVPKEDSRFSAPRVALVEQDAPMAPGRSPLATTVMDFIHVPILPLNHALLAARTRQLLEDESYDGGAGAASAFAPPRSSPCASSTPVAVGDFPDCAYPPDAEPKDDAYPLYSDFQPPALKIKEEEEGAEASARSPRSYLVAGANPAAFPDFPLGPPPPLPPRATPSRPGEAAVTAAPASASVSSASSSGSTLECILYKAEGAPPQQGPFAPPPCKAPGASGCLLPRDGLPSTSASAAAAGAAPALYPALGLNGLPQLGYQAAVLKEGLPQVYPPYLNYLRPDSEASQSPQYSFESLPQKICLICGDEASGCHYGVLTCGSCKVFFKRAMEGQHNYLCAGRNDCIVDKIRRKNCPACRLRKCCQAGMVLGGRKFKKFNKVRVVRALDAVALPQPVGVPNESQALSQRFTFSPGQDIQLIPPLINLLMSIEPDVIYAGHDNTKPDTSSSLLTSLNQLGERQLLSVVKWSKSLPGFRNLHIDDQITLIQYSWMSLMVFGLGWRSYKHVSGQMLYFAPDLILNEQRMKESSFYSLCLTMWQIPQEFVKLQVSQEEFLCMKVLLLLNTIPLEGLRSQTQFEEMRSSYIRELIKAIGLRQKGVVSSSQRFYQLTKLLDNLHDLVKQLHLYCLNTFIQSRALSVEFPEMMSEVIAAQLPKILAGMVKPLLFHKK
# Sequence of THRB (gene 7068) (P10828 whole entry, looked up, the tested form may be a part): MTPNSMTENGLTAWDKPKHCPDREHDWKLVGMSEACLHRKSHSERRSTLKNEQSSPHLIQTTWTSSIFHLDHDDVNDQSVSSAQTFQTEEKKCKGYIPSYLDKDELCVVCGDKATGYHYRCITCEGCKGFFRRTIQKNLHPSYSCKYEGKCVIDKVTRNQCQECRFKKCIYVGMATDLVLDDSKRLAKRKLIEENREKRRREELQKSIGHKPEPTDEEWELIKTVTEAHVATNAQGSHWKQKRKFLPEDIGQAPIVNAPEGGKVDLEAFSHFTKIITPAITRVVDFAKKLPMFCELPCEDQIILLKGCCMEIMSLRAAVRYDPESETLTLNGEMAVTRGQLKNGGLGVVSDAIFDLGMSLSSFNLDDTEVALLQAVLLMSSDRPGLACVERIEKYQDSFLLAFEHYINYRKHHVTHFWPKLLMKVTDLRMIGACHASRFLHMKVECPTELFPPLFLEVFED
smiles,measurement,setting,value
C[C@]12CC[C@@H]3c4ccc(O)cc4CC[C@H]3[C@@H]1C[C@@H](O)[C@@H]2O,AC50,PGR (gene 5241) [1],17.1 µM (active)
same,outcome,[2],inactive
same,AC50,PGR (gene 5241) [3],26 µM (active)
same,outcome,[4],inactive
same,outcome,[5],inactive
Clc1ccc(Nc2nnc(Cc3ccncc3)c3ccccc23)cc1,outcome,[6],inactive
same,outcome,THRA (gene 7067),inactive
same,outcome,THRB (gene 7068) [7],inactive
C=C(c1ccc(C(=O)O)cc1)c1cc2c(cc1C)C(C)(C)CCC2(C)C,outcome,[8],inactive
C[C@]12CC[C@@H]3c4ccc(O)cc4CC[C@H]3[C@@H]1CC[C@@H]2OC(=O)CCC1CCCC1,AC50,PGR (gene 5241) [1],1.01 µM (active)
same,outcome,[2],inactive
same,outcome,[9],inactive
same,outcome,PGR (gene 5241) [3],inactive
COc1ccccc1NC(=O)c1cc2ccccc2cc1O,AC50,[6],27.2 µM (active)
same,AC50,THRB (gene 7068) [7],38.3 µM (active)
same,AC50,[10],28.3 µM (active)
C/C=C/C(=O)C1=C(C)CCCC1(C)C,AC50,[11],31.3 µM (active)
same,outcome,[12],inactive
same,outcome,[13],inactive
same,AC50,[14],12.2 µM (active)
same,outcome,[15],inactive
same,AC50,[16],10.6 µM (active)
same,outcome,[17],inactive
same,outcome,[18],inactive
Nc1cc(Cl)c(-c2cc(Cl)c(N)cc2Cl)cc1Cl,AC50,[6],58.1 µM (active)
same,outcome,THRA (gene 7067),inactive
same,AC50,THRB (gene 7068) [7],6.14 µM (active)
same,AC50,[10],60.1 µM (active)
same,outcome,THRB (gene 7068) [19],inactive
CC(C)c1c(C(=O)Nc2ccccc2)c(-c2ccccc2)c(-c2ccc(F)cc2)n1CC[C@@H](O)C[C@@H](O)CC(=O)O,outcome,THRA (gene 7067),inactive
same,outcome,THRB (gene 7068) [7],inactive
same,outcome,[10],inactive
same,outcome,THRB (gene 7068) [19],inactive
O=c1cc(-c2ccccc2)oc2ccc3ccccc3c12,outcome,[6],inactive
same,outcome,THRA (gene 7067),inactive
same,outcome,[10],inactive
same,outcome,THRB (gene 7068) [19],inactive
Nc1ccn([C@@H]2O[C@H](CO)[C@@H](O)C2O)c(=O)n1 (some centres not stated),outcome,[6],inactive
same,outcome,THRA (gene 7067),inactive
same,outcome,THRB (gene 7068) [7],inactive
same,outcome,[10],inactive
same,outcome,THRB (gene 7068) [19],inactive
